PrPC surface inh: inhibitors of human cell surface prion protein PrPC, primary screen, cell-based, TR-FRET. TR-FRET read-out. inhibition, % at 13.8 µM. Major prion protein (Homo sapiens), P04156. hit rate 0.43% among 370,000; in the data active = inhibition above about 24%; also: 0% = median of the test wells and 100% = reference compound wells
RN4220 kill: growth inhibition of S. aureus RN4220, primary screen, OD600. inhibition, % (test concentration not listed). AID 1259311, 2017. 16 h. hit rate 0.33% among 330,000; in the data active = inhibition above about 85%;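 also: plate controls were untreated cells for no effect and reference antibiotic for full effect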
PfHsp40 rescue: rescue of yeast from PfHsp40 toxicity, primary screen, S. cerevisiae, ATP luminescence; S. cerevisiae expressing PfHsp40, growth rescue; growth rescue, % at 12.5 µM; hit rate 0.68% among 340,000; AID 504582, 2011; in the data active = growth rescue above about 28%, passing the limit was not always enough;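 also: yeast W303a lacking pdr1 and pdr3 grown in galactose medium; growth measured after three days at 30 °C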
PrP UTR inh: inhibition of PrP 5' UTR reporter expression; cell-based PrP 5' UTR mRNA reporter, plate reader; inhibition, % (test concentration not listed); hit rate 0.35% among 340,000; in the data active = inhibition above about 52%; also: 0 = median of the neutral control wells
ugtP null kill: growth inhibition of ugtP-null S. aureus, primary screen, RN4220 ugtP deletion, OD600; hit rate 0.54% among 330,000; 16 h; growth inhibition, % (test concentration not listed); AID 1259309, 2017; in the data active = growth inhibition above about 68%;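 also: plate controls were untreated wells for no effect and antibiotic for full effect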
CCHF vOTU inh: CCHFV vOTU protease inhibitors, primary screen, biochemical, Pep-AMC substrate, fluorescence. inhibition, % at 11.5 µM. hit rate 0.55% among 370,000. Crimean-Congo hemorrhagic fever virus L polyprotein viral ovarian tumor (vOTU) protease …; in the data active = inhibition above about 30%; also: 0% = vehicle wells with enzyme and 100% = no enzyme wells
PrPC TRFRET cf: confirmation of inhibitors of cell surface human prion protein, confirmation, cell-based, TR-FRET | shares compounds with PrPC surface inh | inhibition, % at 13.8 µM | hit rate 65% among 1,500 | AID 743200, 2013 | cell surface PrPC level; in the data active = inhibition above about 25%
LD9 tox: cytotoxicity in LD9 cells, cytotoxicity control for cell surface PrPc inhibitor project, cell-based, luminescence, high throughput; inhibition, % at 13.8 µM; AID 743201, 2013; hit rate 29% among 1,500; shares compounds with PrPC surface inh; luminescence viability; in the data active = inhibition above about 9.5%
* = called active by the depositor. Rows were chosen to be rich in hits. Some 2.1% of all compounds tested hit in one or more screens of this group.

How did Cc1ccccc1C(=O)NNc1ccc(-c2csnn2)cc1 do in these assays?
PrPC surface inh: 25*; RN4220 kill: 5; PfHsp40 rescue: 0; PrP UTR inh: -28; ugtP null kill: -2; CCHF vOTU inh: 7; PrPC TRFRET cf: 14; LD9 tox: 7

How did COc1ccc(NC(=O)c2cccc(-c3ccc(O)cc3)c2)cn1 do in these assays?
PrPC surface inh: 33*; PfHsp40 rescue: 1; PrP UTR inh: -27; CCHF vOTU inh: -10; PrPC TRFRET cf: 14; LD9 tox: 5

What do the screens show for `CCOc1cc(C=NNC(=O)c2cccnc2)ccc1OCC(=O)N(C)C`?
RN4220 kill: 4; ugtP null kill: 0

Results for CC1CCC(N(C)C(=O)CN2C(=O)NC(c3ccccc3)(c3ccccc3)C2=O)CC1 (stereo not drawn) ?
PrPC surface inh: -7; CCHF vOTU inh: 16

Results for C=C1C(=O)[C@]23C[C@H]1CC[C@H]2[C@]1(C)CCC[C@@](C)(C(=O)OC)[C@H]1C[C@@H]3O ?
PrPC surface inh: 60*; CCHF vOTU inh: 8; PrPC TRFRET cf: 71*; LD9 tox: 96*

What do the screens show for `COc1ccc(Cl)cc1N/C(N)=N/c1nc(C)cc(=O)[nH]1`?
PrPC surface inh: 32*; RN4220 kill: 2; PfHsp40 rescue: 0; PrP UTR inh: -36; ugtP null kill: 5; CCHF vOTU inh: 9; PrPC TRFRET cf: 4; LD9 tox: -1

How did COc1ccc(CN2CCC(=O)N(C(CO)Cc3ccccc3)CC2)cc1 (stereo not drawn) do in these assays?
RN4220 kill: 3; ugtP null kill: -3

How did NC(=O)c1ccc2c(=O)c(O)c(-c3cc(Cl)c(N)c(Cl)c3)[nH]c2c1 do in these assays?
PrPC surface inh: 29*; PfHsp40 rescue: -2; PrP UTR inh: -14; CCHF vOTU inh: -20; PrPC TRFRET cf: 4; LD9 tox: 0

What do the screens show for `O[C@@H]1[C@@H](O)C=C2CCN3Cc4cc5c(cc4[C@H]1C23)OCO5` (stereo partly drawn)?
PrPC surface inh: 89*; PfHsp40 rescue: 1; PrP UTR inh: -66; CCHF vOTU inh: -2; PrPC TRFRET cf: 92*; LD9 tox: 28*

Results for C=CCOC(=O)C1=C(C)NC(SCC(=O)N(CC)CC)=C(C#N)C1c1ccccc1 (stereo not drawn) ?
PrPC surface inh: 29*; RN4220 kill: 2; PfHsp40 rescue: 3; PrP UTR inh: -2; ugtP null kill: 3; CCHF vOTU inh: 14; PrPC TRFRET cf: 35*; LD9 tox: 8

Results for O=C(Nc1ccccc1)Nc1ccc(-n2ccc(C(F)(F)F)n2)cc1 ?
PrPC surface inh: 26*; RN4220 kill: 4; PfHsp40 rescue: -1; PrP UTR inh: -70; ugtP null kill: -14; CCHF vOTU inh: -4; PrPC TRFRET cf: 22; LD9 tox: 9.9*

How did Cc1ccc(/C=C(\C#N)C(=O)NCC2CCCO2)o1 (stereo not drawn) do in these assays?
PrPC surface inh: -8; RN4220 kill: 3; PfHsp40 rescue: inconclusive; PrP UTR inh: -6; ugtP null kill: 0; CCHF vOTU inh: -2

What do the screens show for `Cc1ccc2c(c1)c(=O)c1c3n2CCN(CC#N)C3CC1` (stereo not drawn)?
PrPC surface inh: -2; RN4220 kill: 4; PfHsp40 rescue: -1; PrP UTR inh: -36; ugtP null kill: 9; CCHF vOTU inh: -6

What do the screens show for `Cn1c(=O)cc(OCCCC(=O)Nc2cc(Br)ccn2)c2ccccc21`?
PrPC surface inh: 31*; PrPC TRFRET cf: 47*; LD9 tox: 15*

What do the screens show for `COC(=O)C1=COC(C)C2CN3CC[C@]4(C(=O)Nc5ccccc54)C3CC12` (stereo partly drawn)?
RN4220 kill: 5; ugtP null kill: -2

Results for S=C(NN=Cc1ccccc1)N1CCOCC1 ?
RN4220 kill: 6; ugtP null kill: 3

What do the screens show for `Cc1ccccc1N1C(=O)CC(Sc2nnc(-c3ccccc3)o2)C1=O` (stereo not drawn)?
PrPC surface inh: 30*; RN4220 kill: 0; PfHsp40 rescue: 4; PrP UTR inh: 0; ugtP null kill: -6; CCHF vOTU inh: 4; PrPC TRFRET cf: 21; LD9 tox: -2

What do the screens show for `Cc1ccc(NC(=O)c2c(C(F)(F)F)nn(C)c2SCc2cccc(C(F)(F)F)c2)cc1C`?
PrPC surface inh: 30*; RN4220 kill: 2; PfHsp40 rescue: 1; PrP UTR inh: -12; ugtP null kill: -25; CCHF vOTU inh: 22; PrPC TRFRET cf: 25*; LD9 tox: 9.4*

How did CON(C)C(=O)CC1CC(OC(=O)c2ccc([N+](=O)[O-])cc2)CN1C(=O)OC(C)(C)C (stereo not drawn) do in these assays?
RN4220 kill: 3; ugtP null kill: 0

What do the screens show for `COc1cc2c(c(OC)c1OC)-c1c(cc3c(c1OC)OCO3)C1OC2C(C)C1C` (stereo not drawn)?
RN4220 kill: 7; ugtP null kill: 6

How did CC(C)c1ccccc1-n1c(SCC(=O)N2CCc3ccccc3C2)nc2ccccc2c1=O do in these assays?
PrPC surface inh: 34*; RN4220 kill: -12; PfHsp40 rescue: 1; PrP UTR inh: -16; ugtP null kill: 18; CCHF vOTU inh: 25; PrPC TRFRET cf: 36*; LD9 tox: 35*

How did COc1cc(NC(=S)NC(C)(C)C)c(OC)cc1Cl do in these assays?
PrPC surface inh: 25*; PfHsp40 rescue: 2; PrP UTR inh: -25; CCHF vOTU inh: 2; PrPC TRFRET cf: 6; LD9 tox: -3

What do the screens show for `C#CCOCCOCCOCCNc1nc(N2CCN(C(=O)C(Cc3ccc(O)cc3)n3cc(C(N)CC(C)C)nn3)CC2)nc(N2CCN(C(=O)C(C(C)CC)n3cc(C(N)CC(C)C)nn3)CC2)n1` (stereo not drawn)?
RN4220 kill: 0; ugtP null kill: 0

How did Cc1ccc(NS(=O)(=O)c2ccc3[nH]c(=O)[nH]c3c2)cc1 do in these assays?
PrPC surface inh: -4; RN4220 kill: 0; PfHsp40 rescue: 0; PrP UTR inh: 4; ugtP null kill: 4; CCHF vOTU inh: 3

How did CC(C)Sc1nc(N)nc(-c2cccs2)c1C#N do in these assays?
PrPC surface inh: 30*; RN4220 kill: 7; PfHsp40 rescue: inconclusive; PrP UTR inh: -55; ugtP null kill: -29; CCHF vOTU inh: 9; PrPC TRFRET cf: 41*; LD9 tox: 3

How did Cc1cc2cccc(C)c2nc1SCC(=O)NNC(=O)c1ccco1 do in these assays?
PrPC surface inh: 55*; PfHsp40 rescue: -1; PrP UTR inh: -34; CCHF vOTU inh: 1; PrPC TRFRET cf: 65*; LD9 tox: -5
